# Data published in the supplement of paper PMC9254222.
# Whole data set: some 1,100 compounds, median “Wnt reporter firefly/Renilla luciferase ratio relative to plate median” near 1.1, cut for the highest 2% near 1.6. Shown is part of a subset that was picked to be rich in the highest values.
# Tested on: HEK293T (UBE3A T485A transfected, BAR Wnt reporter)
# Test: Wnt reporter firefly/Renilla luciferase ratio relative to plate median (fold (linear ratio)); higher = more Wnt/beta-catenin reporter activation
# Settings: 24 h
# How it was run: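 Wnt activity (firefly/Renilla ratio) and cell health (raw Renilla) were read with Dual-Glo luciferase and median-centred plate by plate. HEK293T cells, at 4500 cells/well in white 384-well plates with DMEM plus 10% FBS at 37°C and 5% CO2, carried a transfected BAR firefly luciferase Wnt reporter, TK-Renilla and an expression plasmid. The chemicals were applied by robot at 0.01–100 uM for 24 h, beginning four hours after transfection, and results were averaged across four biological replicates.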
Structure (SMILES),Wnt reporter firefly/Renilla luciferase ratio (concentration: 0.01 uM),Wnt reporter firefly/Renilla luciferase ratio (concentration: 0.1 uM),Wnt reporter firefly/Renilla luciferase ratio (concentration: 1 uM),Wnt reporter firefly/Renilla luciferase ratio (concentration: 10 uM),Wnt reporter firefly/Renilla luciferase ratio (concentration: 100 uM)
CC(C)(C)c1ccc(O)cc1 [4-tert-Butylphenol],,0.97,1.1,0.863,1.21
CCOP(=S)(Oc1ccc([N+](=O)[O-])cc1)c1ccccc1 (stereo not drawn),,1.05,1.07,0.965,0.846
CCCCOC(=O)c1ccccc1C(=O)OCCCC [Dibutyl phthalate],0.897,0.942,0.947,1.05,0.275
COP(=S)(OC)Oc1ccc([N+](=O)[O-])c(C)c1 [Fenitrothion],1.53,2.01,1.26,1.43,0.976
Nc1ccc([N+](=O)[O-])cc1 [4-Nitroaniline],,1.19,0.817,0.602,0.574
"CCCCCCCCCc1ccc(O)cc1 [4-Nonylphenol, branched]",,1.17,1.09,0.969,1.71
CN(C)C(=O)Nc1ccc(Cl)cc1 [Monuron],,0.888,0.901,1.09,1.04
CN1COCN(Cc2cnc(Cl)s2)C1=N[N+](=O)[O-] [Thiamethoxam],1.14,1.19,1.01,0.971,1.2
C/C(=N\C#N)N(C)Cc1ccc(Cl)nc1 [Acetamiprid],1.26,0.96,0.904,1.08,1.18
C=CC(N)=O [Acrylamide],,0.86,0.905,0.839,1.1
C#CCC1=C(C)C(OC(=O)C2C(C=C(C)C)C2(C)C)CC1=O (stereo not drawn) [Prallethrin],0.931,0.996,1.04,1.05,0.276
Clc1nc(Cl)nc(Nc2ccccc2Cl)n1 [Anilazine],0.958,0.926,1.15,1.18,1.07
CCCC(=NOCC)C1=C(O)CC(CC(C)SCC)CC1=O (stereo not drawn) [Sethoxydim],1.27,1.07,1.15,1.2,0.758
Cc1ccccc1O [o-Cresol],,1.01,0.966,1.1,1.15
COP(=O)(OC)SCn1c(=O)oc2cc(Cl)cnc21 [Azamethiphos],0.825,1.28,0.979,0.625,0.373
Nc1ccc(Cl)cc1 [4-Chloroaniline],,1.15,1.08,0.914,0.367
CCCCCCCCCc1ccc(O)cc1 [4-Nonylphenol],,0.995,0.971,1.16,0.953
C[n+]1ccc(-c2cc[n+](C)cc2)cc1 [Paraquat],1.31,1.36,1.06,1.01,1.77
CCOP(=O)(NC(C)C)Oc1ccc(SC)c(C)c1 (stereo not drawn) [Fenamiphos],0.946,0.758,0.93,0.83,0.243
Clc1cccc(C(Cl)(Cl)Cl)n1 [Nitrapyrin],1.08,1.01,0.881,1.03,1.23
c1ccc2c(c1)oc1ccccc12 [Dibenzofuran],,1.04,0.95,1.02,1.15

Structure (SMILES),Wnt reporter firefly/Renilla luciferase ratio (concentration: 0.01 uM),Wnt reporter firefly/Renilla luciferase ratio (concentration: 0.1 uM),Wnt reporter firefly/Renilla luciferase ratio (concentration: 1 uM),Wnt reporter firefly/Renilla luciferase ratio (concentration: 10 uM),Wnt reporter firefly/Renilla luciferase ratio (concentration: 100 uM)
Cl[C@H]1[C@H](Cl)[C@@H](Cl)[C@H](Cl)[C@@H](Cl)[C@@H]1Cl [beta-Hexachlorocyclohexane],,1.05,0.913,1.12,1.03
CS(=O)(=O)c1cc(C(F)(F)F)ccc1C(=O)c1cnoc1C1CC1 [Isoxaflutole],1.11,1.4,1.02,1.36,1.45
CC(C)(C)C(O)/C(=C\c1ccc(Cl)cc1Cl)n1cncn1 (stereo not drawn) [Diniconazole],1.09,1.05,0.977,0.744,
COc1cnc(OC)n2nc(NS(=O)(=O)c3c(OCC(F)F)cccc3C(F)(F)F)nc12 [Penoxsulam],1.12,1.09,1.29,1.38,1.75
N#Cc1c(Cl)c(Cl)c(Cl)c(C#N)c1Cl [Chlorothalonil],0.876,0.784,1.16,0.725,
"CC(C)(C)CC(C)(C)c1ccc(O)cc1 [4-(1,1,3,3-Tetramethylbutyl)phenol]",,1.03,0.968,1.15,0.935
CCOP(=S)(OCC)SCSC(C)(C)C [Terbufos],,1.28,1.01,1.16,1.27
CC(C)Oc1cccc(NC(=O)c2ccccc2C(F)(F)F)c1 [Flutolanil],0.682,0.79,1.01,0.768,0.559
CCOP(=O)(SC(C)CC)N1CCSC1=O (stereo not drawn) [Fosthiazate],0.839,0.761,0.922,1.5,0.772
COc1cccc(NCC(F)Cn2c3ccc(Br)cc3c3cc(Br)ccc32)c1 (stereo not drawn),0.859,1.11,1.28,0.896,1.01
CC1(C)C(C=C(Cl)Cl)C1C(=O)OCc1cccc(Oc2ccccc2)c1 (stereo not drawn) [Permethrin],0.82,0.873,1.11,1.19,0.865
"Cc1cccc([N+](=O)[O-])c1C [1,2-Dimethyl-3-nitrobenzene]",,0.993,0.898,0.848,1.57
"Cc1ccc([N+](=O)[O-])cc1C [1,2-Dimethyl-4-nitrobenzene]",,0.844,1.17,1.19,1.42
CC(C)(C)OOC(=O)c1ccccc1 [tert-Butyl perbenzoate],,1.06,0.994,1.24,0.688
CCOC(=O)C(Cl)Cc1cc(-n2nc(C)n(C(F)F)c2=O)c(F)cc1Cl (stereo not drawn) [Carfentrazone-ethyl],1.07,0.973,0.982,0.945,1.28
ClC1=C(Cl)C2(Cl)C3C4OC4C(Cl)C3C1(Cl)C2(Cl)Cl (stereo not drawn) [Heptachlor epoxide],,1.18,1.23,1.06,1.5
CCCC1COC(Cn2cncn2)(c2ccc(Cl)cc2Cl)O1 (stereo not drawn) [Propiconazole],0.957,1.03,1.17,0.78,
CCOP(=S)(OCC)Oc1cc(C)nc(C(C)C)n1 [Diazinon],0.789,0.815,1.01,1.25,1.14
NC(=O)[O-].[NH4+] [Ammonium carbamate],,0.817,0.94,0.934,1.31
"Nn1cnnc1 [4-Amino-1,2,4-triazole]",,1.22,0.928,1.27,1.43
